Measured values reported in the supplement of paper PMC13380429.
Values without a mark were called inactive.

System: Vero E6 infected with SARS-CoV-2
Experiment: inhibition of SARS-CoV-2 cytopathic effect; higher = more antiviral protection, active = above 15
Settings: 48 h

Structure (SMILES) | inhibition of SARS-CoV-2 cytopathic effect (1 nM) | inhibition of SARS-CoV-2 cytopathic effect (8.33 nM) [%] | inhibition of SARS-CoV-2 cytopathic effect (100 nM) [%] | inhibition of SARS-CoV-2 cytopathic effect (833.33 nM) [%] | inhibition of SARS-CoV-2 cytopathic effect (10000 nM)
CC(C)C[C@H](NC(=O)[C@H](CCCCN)NC(=O)[C@H](CCCNC(=N)N)NC(=O)[C@H](C)NC(=O)[C@H](CO)NC(=O)[C@H](CCCCN)NC(=O)[C@H](CCCNC(=N)N)NC(=O)[C@H](C)NC(=O)CNC(=O)[C@@H](NC(=O)[C@H](Cc1ccccc1)NC(=O)CNC(=O)CNC(=O)[C@@H](N)Cc1ccccc1)[C@@H](C)O)C(=O)N[C@@H](C)C(=O)N[C@@H](CC(N)=O)C(=O)N[C@@H](CCC(N)=O)C(=O)O [orphanin-fq] | 1.63% | -0.61 | 0.09 | 0.66 | 0.4%
NC(=O)c1ncn([C@@H]2O[C@H](CO)[C@@H](O)[C@H]2O)n1 [ribavirin] | -5.15% | -3.9 | -6.04 | -0.66 | 4.23%
CC(=O)Nc1ccc(C(=O)NC(C)(C)C)cc1 | -4.86% | -3.67 | -1.32 | -3.41 | -0.2%
CC(=O)c1ccc2c(c1)C(=O)C1(CC1)O2 [spizofurone] | -4.51% | 5.43 | 0.26 | 0.65 | 2.1%
Cn1c([N+](=O)[O-])cnc1COC(N)=O [ronidazole] | 2.87% | 0.97 | 1.04 | 2.17 | 2.12%
CC(=O)O[C@]1(C(C)=O)CC[C@H]2[C@@H]3C[C@H](C)C4=CC(=O)C=C[C@]4(C)[C@@]3(F)[C@@H](O)C[C@@]21C [fluorometholone-acetate] | 0.25% | 0.86 | -0.18 | 0.37 | -0.24%
O=C(O)Cc1ccccc1Nc1c(Cl)cccc1Cl [diclofenac] | 1.25% | 0.03 | 0.38 | -0.74 | 0.2%
Cc1cc(-n2c(=O)[nH]c(=O)n(C)c2=O)ccc1Oc1ccc(SC(F)(F)F)cc1 [toltrazuril] | 1.91% | -0.85 | 1.02 | -10.3 | -0.06%
Cc1ccc(NC(=O)Nc2cc(C(F)(F)F)ccc2F)cc1Nc1ccc2c(c1)NC(=O)/C2=C\c1ccc[nH]1 | 5.12% | 5.28 | 5.34 | 7.91 | 4.87%
Cn1cc(-c2ccc3nnc(C(F)(F)c4ccc5ncccc5c4)n3n2)cn1 | 0.45% | 2.96 | 4.23 | 0.5 | 6.76%
COc1c(N2C[C@@H]3CCCN[C@@H]3C2)c(F)cc2c(=O)c(C(=O)O)cn(C3CC3)c12 [moxifloxacin] | 1.16% | 0.31 | 2.33 | 0.76 | 1.03%
Cc1[nH]c2ccccc2c1CCNC(=O)c1cccs1 | -3.95% | -2.61 | -2.69 | 1.32 | 16% (active)
CCN(CC)CCOC(=O)C1(C2CCCCC2)CCCCC1 [dicycloverine] | 17.5% (active) | 0.53 | 2.57 | 0.85 | 1.16%
COC(=O)C1=C(C)NC(C)=C(C(=O)OCCN(C)Cc2ccccc2)C1c1cccc([N+](=O)[O-])c1 (stereo not given) [nicardipine] | 0.9% | 0.28 | 0.23 | -0.11 | -1.36%
O=C(Nc1cc(C(F)(F)F)ccc1O)Nc1cc(C(F)(F)F)ccc1O | -2.23% | 2.44 | 6.17 | -1.82 | -0.23%
O=C(OCCOCCO)c1ccccc1Nc1cccc(C(F)(F)F)c1 [etofenamate] | 1.16% | -1.53 | 0.55 | -0.46 | -2.39%
CC(O)c1cc(C(=O)N[C@@H](C)Cn2ccc(-c3ccc(C#N)c(Cl)c3)n2)n[nH]1 (stereo not given in full) | 1.69% | 0.5 | 0.89 | -0.69 | 0.64%
CCNC(=O)c1noc(-c2cc(C(C)C)c(O)cc2O)c1-c1ccc(CN2CCOCC2)cc1 | 0.97% | -0.58 | -1.84 | 0.4 | -4.07%
COC(=O)C1=C(C#N)NC(C)=C(C(=O)OC(C)C)C1c1cccc([N+](=O)[O-])c1 (stereo not given) [nilvadipine] | -1.91% | -2.45 | 0.29 | 5.15 | 3.78%
